The full list was thinned out, with hits kept by preference.
Vaccinia pol inh – inhibitors of vaccinia virus processive DNA synthesis (E9 polymerase); in vitro processive DNA synthesis, absorbance read-out; stronger effect = lower value; normalized absorbance, % (no concentration beside the values); 46,000 compounds, 0.94% hits; in the data active = normalized absorbance mostly below about 85%, no sharp cut-off; inactive = mostly above about 86%
Numbers stand for hits; i = inactive; ! = a repeat was not active.

SMILES | Vaccinia pol inh
Cc1cc(OC(C)C(=O)O)c2c3c(c(=O)oc2c1)CCCC3 (centres undefined) | i
CCc1nnc(NC(=O)c2noc3c2COc2ccc(C)cc2-3)s1 | i
N#Cc1cccc(C(=O)O)c1 | i
COc1ccc(S(=O)(=O)Cc2ccc(C(=O)N3CCOCC3)o2)cc1 | i
CCOC(=O)CCC(=O)O[C@H]1[C@H](O[C@@H]2[C@@H](C)[C@H](O[C@H]3C[C@@](C)(OC)[C@@H](O)[C@H](C)O3)[C@@H](C)C(=O)O[C@H](CC)[C@@](C)(O)[C@H](O)[C@@H](C)C(=O)[C@H](C)C[C@@]2(C)O)O[C@H](C)C[C@@H]1N(C)C | i
Oc1ccc(C(CCl)n2cncn2)cc1 (centres undefined) | i
CN1C(=O)C(C)(C)c2cc(S(=O)(=O)N3CCc4ccccc43)ccc21 | i
Cc1ccc(NC(=O)c2ccco2)c(C(=O)c2ccccc2)c1 | i
CCOC(=O)CCN1C(=O)/C(=C/c2ccc(C)cc2)SC1=S | i
COc1ccc(/C=C/C(=O)NCCSc2c[nH]c3ccccc23)cc1OC | i
CCN1CCCC1CNC(=O)c1noc2c1COc1ccc(C)cc1-2 (centres undefined) | 63.3
Cc1ccc(O)c(-c2cc(-c3ccc(C(C)(C)C)cc3)n[nH]2)c1 | i
O=C(NC(=O)C(F)(F)F)Oc1ccc(Cl)cc1 | i
Cc1ccc(Cn2nnc3c(=O)n(Cc4cccc(C)c4)cnc32)cc1 | i
Cc1ccc(C)n1C(CC(=O)O)c1ccc(C#N)cc1 (centres undefined) | i
COc1ccc(-c2ccc3ccccc3n2)cc1OC | i
OCC(O)Cn1c2ccc(Br)cc2c2cc(Br)ccc21 (centres undefined) | 65
COc1ccc(NC(c2ccc(C)cc2)n2ncc3c(=O)n(C)c4ccccc4c32)cc1 (centres undefined) | i
CCN1C=C/C(=C\c2cc[n+](CC)c3ccccc23)c2ccccc21 | 65
COC(=O)c1cccc2c1-c1ccccc1/C2=N/O | 57.6
Cc1ccc2c(c1)c(C)c(C)n2CC(O)CN1CCCCC1 (centres undefined) | i
Cc1nn(-c2ccccc2)c2sc(C(=O)Nc3ccccc3)cc12 | i
O=C(/C=C/c1ccc(Br)o1)Nc1ccc(F)cc1F | i
CCOC(=O)c1cc(-c2ccnn2S(=O)(=O)c2cccc(C(F)(F)F)c2)on1 | 69.3
COc1ccc2cc3cc(C(=O)NCCN4CCN(c5ccccc5F)CC4)sc3nc2c1 | i
SMILES | Vaccinia pol inh
N#CC(CO)(Cc1ccccc1)c1nc2ccccc2[nH]1 (centres undefined) | i
Nc1nonc1C(=O)NCc1ccco1 | i
c1ccc(OCc2cn3cccnc3n2)cc1 | i
Cc1cccc(Cn2nnc(C(=O)Nc3ccc(Br)cc3)c2N)c1 | i
Cc1ccc(C2=C/C(=C/c3ccc(-c4cccc(C(=O)O)c4)o3)C(=O)O2)cc1 | i
Cc1ccc(NN)cc1 | 65.0
CC1CCN(CC(O)Cn2c3ccccc3c3ccccc32)CC1 (centres undefined) | i
CC(C)[C@@H]1NC(=O)[C@H](Cc2ccccc2)NC(=O)[C@@H](CC(=O)O)NC(=O)CNC(=O)[C@H](CCCN=C(N)N)NC1=O | i
O=C(c1ccccc1)c1sc(Nc2ccc3c(c2)OCCO3)nc1-c1ccccc1 | i
O=C(O)CNC(=S)N(Cc1ccccc1)Cc1cccs1 | i
O/N=C/c1cc2c(cc1Br)OCO2 | i
Cc1ccc(-n2nc3c(c2NC(=O)CCC2CCCC2)CS(=O)C3)cc1 (centres undefined) | i
COc1cc(C=NC2=NN(c3ccccc3)CC2)ccc1O | i
Oc1ccccc1C=Nc1ccccc1O | i
O=C(NCCN1CCCC1)C1=Cc2sc3c(c2CS1)CCCC3 | 74
CC(C)c1ccc(S(=O)(=O)c2cnc(SCC(=O)Nc3ccccc3)[nH]c2=O)cc1 | i
Cc1cc(NCc2ccco2)c2ccccc2n1 | i
O=C(COCC(=O)c1ccccc1)Sc1nc2ccccc2o1 | i
Cc1cc(N2OCc3ccccc3CO2)ccc1N | i
O=S(=O)(/C=C/c1ccccc1)Nc1ccc(F)cc1 | 76
O=C1CS/C(=N\c2nccs2)N1 | i
CCNc1cc(N)[n+](CC)c2n[nH]c(/N=C/c3cc(Cl)cc(Cl)c3O)c12 | 69.0
CCOC(=O)c1c(NC(=O)/C=C\C(=O)O)sc(C)c1-c1ccccc1 | 62.9
Cc1cc(-c2nc(-c3ccnn3S(=O)(=O)c3cccc(C(F)(F)F)c3)cs2)no1 | i
COc1ccc2c(C#N)c3ccccn3c2c1 | 72
SMILES | Vaccinia pol inh
CC(=O)N1C(=S)NC(=O)/C1=C\c1c(Cl)cccc1Cl | i
Cc1ccc2oc(=O)c3cc(C(=O)N(Cc4ccco4)C4CCCCC4)sc3c2c1 | i
CCOc1ccc(-n2ccnc2SCC(=O)Nc2ccc(Cl)cc2)cc1 | i
Cc1cc(SCC(=O)Nc2ccccc2)c2ccccc2n1 | i
O=C(NCCCN1CCCC1)c1csc2c1CCCCC2 | i
O=C(O)c1ccccc1NS(=O)(=O)/C=C/c1ccccc1 | i
CCn1cc(C(=O)NN)c(=O)c2cc(F)c(N3CCCC3)cc21 | i
C=C(NCc1ccco1)c1ccc(Cl)cc1 | i
CCOP(=O)(c1ccccc1)c1nc(-c2ccc(Cl)cc2)oc1NCc1ccccc1 (centres undefined) | i
COc1ccc2cc3cc(C(=O)NCCCN4CCCCCC4)sc3nc2c1 | 40
Cc1ccc2c(c1)-c1onc(C(=O)NC3CCCc4ccccc43)c1CO2 (centres undefined) | i
COc1ccccc1/C=C1\SC(=S)N(CCC(=O)Nc2nccs2)C1=O | i
Clc1ccc(-c2csc(Nc3ncccn3)n2)c(Cl)c1 | i
CN(C)CC(O)Cn1c2ccc(Cl)cc2c2cc(Cl)ccc21 (centres undefined) | 27
CC1(C)Cc2ccccc2/C(=C/C(=O)Nc2ccccc2)N1 | 86.2
O=C(O)c1ccc(CSCc2ccccc2)o1 | i
Cc1ccc(/C=C/C(=O)O)o1 | i
CCOc1ccc(NC(=O)CN2C(=O)S/C(=C/c3ccc(Cl)cc3)C2=O)cc1 | i
O=c1c2ccccc2c(C=NCc2cccnc2)c(O)n1-c1ccccc1C(F)(F)F | i
O=C(/C=C/c1ccc(Br)o1)Nc1nccs1 | i
COc1cc2c(cc1OC)C(c1ccccc1)CC(=O)N2 (centres undefined) | i
N#CC1=C(N=Cc2cc(Cl)cc(Cl)c2O)CCC1 | 83
O=C(O)/C=C/c1ccc(-c2cccc(C(F)(F)F)c2)o1 | i
COc1ccc(/C(O)=C/c2nc3ccc(C(=O)N4CCOCC4)cc3[nH]c2=O)cc1OC | i
CC1(C)CC(=O)C(C(=S)Nc2ccccc2)C(=O)C1 | i
SMILES | Vaccinia pol inh
Cc1ccc(/C(O)=C/c2nc3ccccc3[nH]c2=O)cc1C | i
COc1ccc2nc(C)cc(Nc3ccccc3)c2c1 | 80.8
Cc1cc(C(=O)OCC(=O)N(C)Cc2ccccc2)c(C)o1 | i
O=c1c2nnn(Cc3ccc(F)cc3)c2ncn1Cc1ccc(F)cc1 | 69
O=C(CCC1CC(=O)Nc2ccccc21)NCc1ccccc1 (centres undefined) | i
N#CC1=C(N=Cc2c(O)ccc3ccccc23)CCC1 | i
c1ccc(-c2nnc(Cc3ccc4c(c3)OCO4)o2)cc1 | i
O=C(Oc1ccccc1N1CCCCC1)c1sccc1Cl | i
O=c1[nH]c2ncnn2c(-c2ccc(Cl)cc2)c1-c1ccc(F)cc1 | i
COC(=O)C12CC3(C(=O)OC)CC(C(=O)OC)(CC(C(=O)OC)(C1)C3=O)C2=O | i
O=c1[nH][nH]c(=O)n1CCCc1cc2cccc3ccc4cccc1c4c32 | 63
Cc1ccccc1C=Nc1ccccc1C#N | i
CC1CCCN(C(c2ccc(F)cc2)c2c(O)[nH]c(=O)[nH]c2=O)C1 (centres undefined) | i
C=C1C(C(=O)NCc2ccco2)C1C(=O)NCc1ccco1 (centres undefined) | 56.5
NC(CC(=O)O)C1CCCCC1 (centres undefined) | i
Cn1c(C(C#N)C(=O)C2CCCCC2)nc2ccccc21 (centres undefined) | i
c1ccc(CN2CCN(c3cccc4[nH]ccc34)CC2)cc1 | i

High-throughput results from PubChem.
